Bioassay records from PubChem.
TDP1 cell CPT – qHTS for Inhibitors of human tyrosyl-DNA phosphodiesterase 1 (TDP1): qHTS in cells in presence of CPT; Potency, µM (highest dose often 46.2 µM), for inactives: top-dose activity change, negative = growth inhibition, hits mostly inhibitors; 420,000 tested, 12% active; chicken DT40 Tdp1-/-;hTDP1 cells + 20 nM CPT, ATP luminescence, 48 h; note: potency is the fitted concentration of half-maximal effect; nearly all actives have a fitted effect of over 55% in size
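Chicken DT40 Tdp1-/- cells stably complemented with human TDP1 were seeded at 400 cells/well in medium containing 20 nM camptothecin, exposed to pin-transferred compounds, and grown at 37 °C for at least 48 hr. Viability was read as ATP luminescence.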
uPA generation – qHTS for Inhibitors of Cell Surface uPA Generation | cell surface uPA generation assay, qHTS | 330,000 tested, 0.31% active | Potency, µM (top dose mostly 38.3 µM), without a hit: at the highest dose activity change, negative = inhibition, usual class: inhibitors; active = well fitted inhibition curve with a large enough effect; inconclusive = small, poorly fitted or top-dose-only effect; inactive = no such curve, though single readings can be large or run the other way; tested in mouse RAW 264.7 cells; note: potency is the fitted concentration of half-maximal effect; nearly all actives have a fitted effect of over 55% in size
HT1080 IDH1KD tx – qHTS for induction of synthetic lethality in tumor cells producing 2HG: qHTS for the HT-1080-IDH1KD cell line; Potency, µM (titrated, usually from 46.1 µM), for the others: at the top dose activity, negative = toxicity, actives largely listed as cytotoxic; 360,000 tested, 2% active; AID 686971, 2013; HT-1080 IDH1 knockdown viability, ATP luminescence, 48 h;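 note: potency is the fitted concentration of half-maximal effect; 0% = DMSO wells and -100% = cell-free medium wells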
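Assay cells: HT-1080 with IDH1 knockdown, 750 per well, RPMI/5% FBS. Exposure: 48 h at 37 °C following 2 h pre-incubation. Read: CellTiter-Glo luminescence; fitted concentration-response, curve class assigned.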
DT40 TDP1 no CPT – qHTS for Inhibitors of human tyrosyl-DNA phosphodiesterase 1 (TDP1): qHTS in cells in absence of CPT | AID 686978, 2013 | DT40 Tdp1-/- hTDP1 cells, no CPT, ATP luminescence, 48 h | 420,000 tested, 15% active | Potency, µM (top dose mostly 46.2 µM), inactives show top-dose activity change, negative = growth inhibition, actives largely listed as inhibitors; note: potency is the fitted concentration of half-maximal effect; nearly all actives have a fitted effect of over 55% in size
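DT40 Tdp1-/-;hTDP1 cells, no CPT (DMSO vehicle only), 400 cells/well; compounds pin-transferred; ≥48 hr, 37 °C; CellTiter-Glo 30 min RT dark, luminescence read.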
IL-1B inflam inh – qHTS for Inhibitors of Inflammasome Signaling: IL-1-beta AlphaLISA Primary Screen; activity change, % at 57.5 µM; THP-1 LPS/ATP IL-1B secretion, AlphaLISA, 16 h; stronger effect = lower value; 360,000 tested, 4.7% active; in the data active = activity change below about -50%; inconclusive = mostly about -30% to -49%
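Secreted IL-1B measured by AlphaLISA bead assay after 16 h compound exposure of THP-1 cells; compounds (final up to 57.5 uM) added 1 h before LPS (250 ng/mL) and ATP (1.25 mM) stimulation; lower signal means less secretion.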
HT1080NT lethal – qHTS for induction of synthetic lethality in tumor cells producing 2HG: qHTS for the HT-1080-NT fibrosarcoma cell line | HT-1080-NT fibrosarcoma viability, CellTiter-Glo ATP luminescence, 48 h | Potency, µM (top dose mostly 46.1 µM), for inactives: at the top dose activity, negative = less viability, actives largely listed as cytotoxic | 360,000 tested, 1.6% active;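 note: NT is the 2HG producing partner of a matched IDH1 knockdown line; potency is the fitted concentration of half-maximal effect; 0% = DMSO-treated cells and -100% = media-only wells without cells; nearly all actives have a fitted effect of over 55% in size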
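Viability by CellTiter-Glo luminescence after 48 h compound exposure at 37C of HT-1080-NT cells (750/well, RPMI, 5% FBS). % activity scaled between DMSO wells and medium-only wells, then curve-fitted and categorized by curve class.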
Active calls of the source: *; i = inactive; ? = inconclusive; nt = not tested or not shown; [ ] = dose if it differs, or a comment. Shown are actives, neighbours in structure and some others; about 19% of the full set was active somewhere. Unless noted, calls come from the whole dose curve; as a rule, active = well fitted curve in the direction sought with a large enough effect; inconclusive = small, poorly fitted or top-dose-only effect, or another doubt; inactive = no such curve, though single readings can be large; an effect the other way counts as inactive or inconclusive. Unless noted, % is set by controls: 0 for no effect and ±100 for the full control effect.

SMILES	TDP1 cell CPT	uPA generation	HT1080 IDH1KD tx	DT40 TDP1 no CPT	IL-1B inflam inh	HT1080NT lethal
COc1ccc(NS(=O)(=O)c2cc([N+](=O)[O-])ccc2N/N=C/c2c(C)[nH]c3ccccc23)cc1	?	3.4%	-0.7%	23.1µM*	20.7	1.8%
Cn1cnc([N+](=O)[O-])c1N=C(N)N	5.4%	0.3%	11.1%	2.3%	10.7	19.0%
Nc1nc(N)nc(-c2cc(O)ccc2O)n1	8.2µM*	2.8%	0.4%	5.8µM*	?	-2.2%
O=C(O)CC/C(=N/NC(=O)c1ccc(-c2ccccc2)cc1)c1ccccc1	10.7%	0.2%	-6.6%	3.4%	i	3.6%
CCOc1ccc(CC(=O)Nc2c(C(=O)c3ccc(F)cc3)oc3ccc(Cl)cc23)cc1OCC	-5.1%	nt	nt	-2.4%	nt	nt
Cc1c(C(C)C)c(=O)n(-c2ccc(S(=O)(=O)NC3CC3)cc2)n1C	-5.3%	3.6%	25.6%	10.3µM*	25.7	7.6%
CC1CCCN(CCCNC(=O)c2ccc3c(c2)N(Cc2ccccc2F)C(=O)c2ccccc2S3(=O)=O)C1 (stereo not drawn)	23.1µM*	?	?	14.6µM*	-64.7*	25.9µM*
COc1cc(SC)ccc1C(=O)Nc1cc(C)c(OCC(=O)N2CCOCC2)c(C)c1	?	?	1.5%	23.1µM*	15.3	2.2%
O=C1c2ccccc2/C(=C\c2ccc(Br)s2)N1c1ccccc1	?	-11.1%	-9.6%	?	37.5	8.1%
CCC(C)C(=O)Nc1nnc(SCC(=O)Nc2ccccc2F)s1 (stereo not drawn)	?	8.7%	2.6%	?	-16.3	8.9%
Cn1cc(-c2nc3cnc(Oc4ccccc4)nc3n(CCC#N)c2=O)c2ccccc21	11.8%	nt	nt	9.3%	nt	nt
OC(COc1ccc(-c2ccccc2)cc1)CN1CCCCC1 (stereo not drawn)	?	nt	-14.7%	25.9µM*	-19.0	-8.7%
Cc1cc(NC(=O)c2ccccc2C)ccc1NC(=O)c1ccccc1Cl	-21.8%	?	-4.8%	?	-1.9	-6.8%
COc1ccc(-c2cc3c(=O)n(CC(=O)Nc4cc(C)ccc4C)ccn3n2)cc1	0.4%	nt	nt	-5.8%	nt	nt
Cc1cc(C)nc(-n2nc(C)cc2NC(=O)CN2CCC(C)CC2)n1	5.17µM*	-2.9%	-6.3%	5.8µM*	14.2	-1.9%
CCOc1ccc(NS(=O)(=O)c2ccc(NC(=O)N3CCCC3)cc2)cc1	-29.9%	nt	nt	?	nt	nt
CC(C)COc1ccc(-c2nn(-c3ccccc3)cc2C(=O)Nc2nccs2)cc1	?	3.3%	-25.7%	?	53.2	-10.7%
CSc1nn(Cc2ccc(Cl)cc2)c(N(C(C)=O)C(C)=O)c1S(=O)(=O)c1ccccc1	16.4µM*	nt	nt	?	nt	nt
Brc1ccc(CNc2cc3c(cc2Br)OCCO3)cc1	5.2%	6.1%	0.9%	?	?	-4.3%
O=C(/C=C1\NC2(CCCC2)Cc2ccccc21)N1CCOCC1	11.6µM*	3.7%	?	11.6µM*	-15.0	?
Cc1cccc(N=Nc2cnc(N)s2)c1	?	-3.9%	0.4%	?	-64.5*	-1.9%
CC(C)CCNC(=O)c1ccc2nc(CCc3ccccc3)oc2c1	8.1%	nt	nt	-19.1%	nt	nt
CN1CCN(CC(=O)N2N=C(c3cccs3)CC2c2ccco2)CC1 (stereo not drawn)	-7.8%	2.8%	-14.7%	-7.4%	12.7	0.0%
COc1ccccc1C(=O)C1CCCN(Cc2cccc3nccnc23)C1 (stereo not drawn)	-23.4%	-0.4%	-7.1%	-26.8%	31.1	-2.9%
CCc1c(C2(O)CCCCC2)[nH]c2ccc(C(F)(F)F)cc12	18.4µM*	-16.3%	-11.9%	?	-51.7*	?
SMILES	TDP1 cell CPT	uPA generation	HT1080 IDH1KD tx	DT40 TDP1 no CPT	IL-1B inflam inh	HT1080NT lethal
CCc1c(C)nc2cc(-c3ccc(Cl)cc3)[nH]n2c1=O	3.66µM*	-26.6%	-4.2%	2.31µM*	4.0	-13.2%
CO/N=C/c1ccc(Sc2ccccc2)c([N+](=O)[O-])c1	5.3%	-0.4%	3.2%	?	-4.8	-2.0%
Cc1onc(-c2ccccc2Cl)c1C(=O)Nc1ccc(Br)cc1	-23.7%	0.6%	?	-29.1%	-7.1	?
CCCC(O)(c1ccc(Br)cc1)C(CN1CCOCC1)c1ccc(Cl)cc1 (stereo not drawn)	?	4.6%	?	?	-84.1*	?
O=C(C[n+]1ccc(-c2nnc3n2CCCCC3)cc1)c1ccc(Cl)cc1	8.7%	-4.8%	-2.0%	-9.9%	-18.3	-10.4%
CCN(CC)CCCN(Cc1cc2cc3c(cc2[nH]c1=O)OCCO3)C(=O)Nc1ccccc1	?	-3.5%	-14.4%	?	-17.6	-9.1%
COc1ccc(C2c3c(n(C)c4ccccc34)C(=O)N2CC(=O)Nc2ccc(Cl)cc2)cc1 (stereo not drawn)	18.4µM*	nt	nt	?	nt	nt
COC(=O)c1ccccc1NC(=O)N1c2ccccc2Sc2ccccc21	18.4µM*	-0.7%	-25.9%	?	-16.6	-15.7%
CS(=O)(=O)c1ccc(C(=O)OCC(=O)N2CCCc3ccccc32)cc1	0.1%	2.9%	6.6%	3.2%	-2.7	9.4%
COc1ccccc1NNC(=O)C(O)(c1ccccc1OC)c1ccccc1OC	18.4µM*	1.3%	24.6%	23.1µM*	9.5	14.8%
O=C(OCc1cn([C@H]2C[C@H](c3ccc(Cl)cc3)N(C(=O)C3CCCCC3)C[C@@H]2O)nn1)c1ccccc1	-12.8%	nt	-0.3%	18.6%	?	1.0%
O=C(CCSc1ccccc1Cl)Nc1cccc([N+](=O)[O-])c1	-10.2%	-1.3%	?	?	-149.6*	-20.8%
COCCCNC(=O)C1CCN(c2cc(C)nc3c(-c4ccc(OC)c(OC)c4)c(C)nn23)CC1	-18.0%	nt	nt	16.4µM*	nt	nt
O=C(Cn1c2ccccc2c(=O)c2ccccc21)N/N=C/c1ccc(N2CCCC2)c([N+](=O)[O-])c1	18.4µM*	-0.6%	-0.5%	?	7.8	-2.3%
CCN(c1ccccc1)S(=O)(=O)c1ccc(OC)c(NC(=O)Cc2ccccc2OC)c1	23.1µM*	-4.0%	-9.9%	23.1µM*	0.0	5.3%[9.24 µM]
CCCN1CCC(C(=O)NC(c2ccc(Cl)cc2)c2ccsc2)CC1 (stereo not drawn)	?	nt	?	2.91µM*	?	?
CN(C)CCCN(C(=O)c1ccc(S(=O)(=O)N2CCCCCC2)cc1)c1nc2c(F)cc(F)cc2s1	?	-0.7%	-2.6%	16.4µM*	-85.8*	-7.3%
COc1ccc(NC(=O)N2CC3(CCN(C(=O)c4c(C)noc4C)CC3)C2)cc1	18.8%	nt	nt	-13.9%	nt	nt
